# In PubChem BioAssay AID430 (Sanford-Burnham Center for Chemical Genomics, 2006):
# Screen size: about 63,000 compounds; about 1,100 (1.7%) were called active. No stated cut-off is given here; in the data, active means cytotoxicity above about 50%; inactive means the rest. Many of the other results were omitted from the sample, so actives are more common in it than they were. Entries with a potency or affinity are not part of this list.
# Assay: cytotoxicity in HPDE-C7 cells, cell-based, fluorescence, HTS (AID 430);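 further: cells exposed to compound for 48 hours before viability readout; 0% = vehicle and 100% = reference cytotoxic drug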
# Settings: HPDE-C7 pancreatic duct cells viability, at 10 µM, active compounds read high
row,Compound,cytotoxicity
1,CCN(C(C)=O)c1nnc(CSc2nc3ccccc3s2)s1,12.1% (inactive)
2,COc1ccc(C(=O)Nc2nnc(-c3ccccc3)o2)cc1OC,-9.5% (inactive)
3,Cc1nnc(SCc2ccc(Cl)cc2)n1CC1CCCO1 (centres undefined),2.4% (inactive)
4,O=c1c2cccc3c2c(nn1CN1CCOCC1)-c1ccccc1-3,53% (active)
5,COc1ccc(-c2nc(-c3cccs3)c(-c3cccs3)[nH]2)cc1O,71.6% (active)
6,CC(C)CCNC(=O)c1cccc(Cl)c1,1.2% (inactive)
7,COc1ccc(NC(=O)c2cc3n(n2)C(C(F)(F)F)CC(c2ccc4c(c2)OCO4)N3)cc1OC (centres undefined),63.9% (active)
8,CN(C)Cc1c(O)ccc2occ(C(=O)c3ccccc3)c12,6.4% (inactive)
9,O=C(COC(=O)CCC(=O)c1ccc2c(c1)OCCO2)NCc1ccc2c(c1)OCO2,-8.4% (inactive)
10,CCCOc1ccccc1C1CC(=O)Nc2cc3c(cc21)OCO3 (centres undefined),54.1% (active)
11,COc1ccc(C2=NOC(C(=O)NCc3ccc(F)cc3)C2)cc1OC (centres undefined),55.2% (active)
12,CC1(C)CC(=O)C2=C(C1)NC(Nc1nc3ccccc3o1)=NC21CCCC1,-16.5% (inactive)
13,O=C(CCN1CCc2ccccc2C1)Nc1cccc(F)c1,3.9% (inactive)
14,CCc1nnc(NC(=O)NCN2C(=O)C3C4C=CC(C4)C3C2=O)s1 (centres undefined),3% (inactive)
15,CC(=O)Nc1ccc(NC(=O)Oc2ccccc2)cc1,-2% (inactive)
16,CC(=O)C1=C(C)N=c2s/c(=C/c3ccc4c(c3)OCO4)c(=O)n2C1c1ccc(N(C)C)cc1 (centres undefined),-3.5% (inactive)
17,O=S(=O)(c1cccc2nsnc12)N1CCN(c2ncccn2)CC1,-8.5% (inactive)
18,CCCCCCOC(=O)C(C#N)c1nc2ccccc2nc1N1CCN(C)CC1 (centres undefined),64.2% (active)
19,O=S(=O)(Nc1ccc2c(c1)nc1n2CCN(Cc2ccccc2)C1)c1ccc(Cl)cc1,68.2% (active)
20,CCN1CCN(c2nc3ccccc3nc2C(C#N)C(=O)OCc2ccccc2)CC1 (centres undefined),58% (active)
21,COc1ccccc1S(=O)(=O)Cc1ccc(C(=O)NCCN(C)C)o1,8% (inactive)
22,O=C(Nc1ccc(CN2CCCCC2)cc1)c1ccc(Br)o1,-14.9% (inactive)
23,Cc1cccc(Nc2nc(NCc3ccco3)nc(N3CCOCC3)n2)c1,53% (active)
24,CCC(=O)Nc1cc(-c2nn(C)c(=O)c3ccccc23)ccc1N1CCCCC1,5.4% (inactive)
25,Cc1cc2c(cc1C)NC(CC(=O)NCc1ccccc1)C(=O)N2 (centres undefined),1.1% (inactive)

row,Compound,cytotoxicity
1,O=C(c1ccncc1)N1CCN(C(=O)c2cccs2)CC1,-5.3% (inactive)
2,CCCOC(=O)c1ccc(OC(=O)c2ccco2)cc1,-5.8% (inactive)
3,Cc1cccc(C)c1NC(=O)c1cc(S(=O)(=O)N2CCOCC2)ccc1F,-47.4% (inactive)
4,COc1ccccc1C(=O)Nc1ccc2c(c1)nc(CCNC(C)=O)n2C,-7.3% (inactive)
5,COc1ccc(-c2nc3cc(NC(=O)c4ccc5c(c4)OCO5)ccc3o2)cc1,1.2% (inactive)
6,CN(CC(O)COc1ccc(OCC(O)CN(C)C2CCCCC2)cc1)C1CCCCC1 (centres undefined),7.7% (inactive)
7,Cc1csc(NC(=O)c2c(O)c3cccc4c3n(c2=O)CCC4)n1,-11.1% (inactive)
8,COC(=O)c1ccc(N2C(=O)CC(NCc3ccccc3)C2=O)cc1 (centres undefined),-3% (inactive)
9,CCC1CCCCN1c1nc(-c2cccc(OC)c2O)nc2ccccc12 (centres undefined),-2.8% (inactive)
10,CCN(CC)CCN1C(=O)C(=O)/C(=C(/O)c2cnn(-c3ccccc3)c2C)C1c1cccnc1 (centres undefined),0.2% (inactive)
11,CCc1cc2c(N3CCN(c4nnc(CC)s4)CC3)ncnc2s1,15.2% (inactive)
12,N#CC1=C(SCC(=O)NC2CC2)NC(=O)C(C#N)C12CCCCC2 (centres undefined),-13.2% (inactive)
13,CCn1c(NC2CCCCC2)nc2ccccc21,7.5% (inactive)
14,COc1cc(O)c(NC(C)=O)c2nonc12,-7.7% (inactive)
15,C=CCn1c(SC(CCO)C(=O)NCc2ccco2)nc2sc3c(c2c1=O)CCC3 (centres undefined),6.3% (inactive)
16,COC(=O)c1ccccc1NC(=O)c1cnc2sccn2c1=O,2.7% (inactive)
17,CN1CCN(C2=Nc3ccccc3Oc3ccc(Cl)cc32)CC1,10.6% (inactive)
18,COc1cccc(-c2nnc(NC(=O)c3cccc(F)c3)o2)c1,61.8% (active)
19,CCc1nnc(NC(=O)CSc2nnc(-c3ccccc3O)n2-c2ccc(C)cc2C)s1,73.5% (active)
20,c1ccc(CCc2nc(-c3ccccn3)no2)cc1,6.2% (inactive)
21,COc1ccc(NC(C)=O)cc1NC(=O)CSc1nnc(-c2ccccc2)n1N,-1.2% (inactive)
22,CC(=O)c1c(C)cc(C)c(CSc2nc(C)cc(=O)[nH]2)c1C,51.3% (active)
23,CC(C)CCn1c(=O)c2ccccc2n2c(CN(C)Cc3ccccc3)nnc12,-12.8% (inactive)
24,CCC(CC)C(=O)Nc1nnc(-c2cccs2)s1,5% (inactive)
25,COc1ccc(NC(=O)N2CCCC2)cc1OC,-16.9% (inactive)

row,Compound,cytotoxicity
1,Fc1ccc2[nH]c3c(N4CCN(c5ccccc5)CC4)ncnc3c2c1,10.8% (inactive)
2,CCOc1ccc2[nH]c3c(N4CCN(c5ccccn5)CC4)ncnc3c2c1,62.5% (active)
3,O=C(N1CCN(c2ccccn2)CC1)N1c2ccccc2Sc2ccccc21,66.7% (active)
4,COc1ccc(-n2cnnc2SCC(=O)c2cc(C)n(Cc3cccs3)c2C)cc1,0.5% (inactive)
5,COc1ccc(C)cc1S(=O)(=O)N(CC(=O)N1CCOCC1)Cc1ccccc1,-1.7% (inactive)
6,Cc1ccc(Nc2oc(C)nc2C#N)cc1,2.5% (inactive)
7,Clc1ccc2nc(NC3=NCN(CCN4CCOCC4)CN3)nc(-c3ccccc3)c2c1,-2.9% (inactive)
8,COc1cc(OC)cc(-c2nnc(SCC(=O)N3c4ccccc4Sc4ccccc43)o2)c1,-10.6% (inactive)
9,O=C(COc1cnc2ccccc2n1)NCCC1=CCCCC1,-1.1% (inactive)
10,O=C(CSc1ccc2c(c1)OCCO2)NCCN1C(=O)CSC1=O,3.6% (inactive)
11,CC1Cc2cc(C(=O)O)ccc2O1 (centres undefined),-26.7% (inactive)
12,CC(Sc1ccccc1)C(=O)Nc1ccc(S(=O)(=O)N2CCOCC2)cc1 (centres undefined),-9.5% (inactive)
13,O=C(c1cc(Cl)ccc1Cl)N1CCN(c2ccccn2)CC1,5.9% (inactive)
14,COc1ccc(OC)c(S(=O)(=O)n2nc(-c3ccccc3)cc2N)c1,-13.7% (inactive)
15,Cc1cccc(-c2nc(CS(=O)CC(=O)NC3CCCC3)c(C)o2)c1 (centres undefined),10.3% (inactive)
16,CC1CCc2nc(NC(=O)c3ccco3)sc2C1 (centres undefined),-13.6% (inactive)
17,CCCCCC(=O)O[C@]1(C(C)=O)CC[C@H]2[C@@H]3CCC4=CC(=O)CC[C@]4(C)[C@H]3CC[C@@]21C,116% (active)
18,CCC(C(=O)NC1CCCC1)N(C(=O)Cn1nnc(-c2ccc(OC)c(OC)c2)n1)C1CCCCC1 (centres undefined),-12.1% (inactive)
19,O=C(c1cc2ccccc2cc1OCC(O)CN1CCCCC1)N1CCCCC1 (centres undefined),-0.7% (inactive)
20,O=S1(=O)Nc2c(ccc3cccnc23)-c2ccccc21,90.9% (active)
21,CCC(C)(C)n1nnnc1C(c1cc2ccc(OC)cc2[nH]c1=O)N1CCc2ccccc21 (centres undefined),50.8% (active)
22,CC(C)C(=O)Nc1ccc(NC(=O)c2cccc(F)c2)cn1,-7.5% (inactive)
23,Cn1c(N2CCN(c3ccccn3)CC2)nc2c1c(=O)n(Cc1ccccc1Cl)c(=O)n2C,-12.8% (inactive)
24,CCN(CC)S(=O)(=O)c1cccc(-c2nnc(SCC#N)n2Cc2ccccc2)c1,3.5% (inactive)
25,Cc1cc(N2C(=O)C(=O)/C(=C(/O)c3ccccc3)C2c2cccc(Br)c2)no1 (centres undefined),3.2% (inactive)

row,Compound,cytotoxicity
1,N#Cc1ccc(CSc2nnc(-c3cnccn3)o2)cc1,-3% (inactive)
2,O=S(=O)(NCc1ccco1)c1cccc2cccnc12,15.9% (inactive)
3,COc1cc(OC)nc(NC(=O)COC(=O)C2CCCCC2)n1,8.7% (inactive)
4,CCOC(=O)N1CCN(C(=O)CSc2nnc(Cn3c(=O)sc4ccccc43)n2C)CC1,-4.9% (inactive)
5,O=C(Nc1ccc2c(c1)OCO2)C(c1ccccc1)N1CCCCC1 (centres undefined),-14% (inactive)
6,Cc1ccc(NC(=O)c2ccc(OC(=O)c3ccco3)cc2)cc1,-5.6% (inactive)
7,CCOc1ccc(NC(=O)c2oc3ccccc3c2NC(=O)C(C)C)cc1,11.9% (inactive)
8,CCCCNC(=O)c1c(N)n(/N=C/c2cccnc2)c2nc3ccccc3nc12,4% (inactive)
9,CCn1c(-c2c[nH]c3ccccc23)n[nH]c1=S,6.5% (inactive)
10,Cc1ccc(OCC(=O)N2CCN(C(=O)Cc3ccccc3)CC2)cc1,-0.3% (inactive)
11,Cc1ccc(-n2c3c(cc(C(=O)Nc4cccc(C)n4)c2=O)C(=O)CCC3)cc1,-27.7% (inactive)
12,COc1ccc(C2C(C(C)=O)=C(C)N=c3s/c(=C/c4ccc5c(c4)OCO5)c(=O)n32)cc1 (centres undefined),-4.1% (inactive)
13,O=C(Nc1cc(Cl)ccc1O)c1cc2n(n1)C(C(F)(F)F)CC(c1ccc3c(c1)OCO3)N2 (centres undefined),-8.7% (inactive)
14,O=C(Nc1ccccc1N1CCCC1)c1ccco1,3.9% (inactive)
15,Cc1nc(SCC(=O)CC(=O)OC(C)C)c(C#N)c(C)c1C,-1.2% (inactive)
16,CC1CN(c2nc3ccccc3nc2C(C#N)C(=O)OC2CCCCC2)CC(C)O1 (centres undefined),-26.1% (inactive)
17,Cc1cccc(C(C)(C)C)c1OCCn1ccnc1,8.6% (inactive)
18,CC(C)(C)n1nc2c(c1NC(=O)c1ccc(Br)cc1)CS(=O)C2 (centres undefined),0.9% (inactive)
19,CC(C)c1ccc(-c2nc(N3CCCCC3)[nH]c(=O)c2C#N)cc1,24.7% (inactive)
20,Cc1ccc(S(=O)(=O)C2(S(=O)(=O)c3ccc(C)cc3)CCCC2)cc1,54.6% (active)
21,O=C(Nc1cc(=O)c2ccccc2o1)N1CCCCC1,-24.9% (inactive)
22,CCOC(=O)c1sc(NC(=O)CSc2n[nH]c(-c3ccccc3)n2)c(C#N)c1C,4.4% (inactive)
23,COC(=O)c1[nH]c2cc(OC)c(OC)cc2c1NC(=O)c1cccc(OC)c1,-10.5% (inactive)
24,CCSc1nc2c(c(=O)[nH]1)C(c1cccnc1)C(C(=O)OC)=C(C)N2 (centres undefined),-19% (inactive)
